High-throughput results: PubChem BioAssay, National Center for Advancing Translational Sciences (NCATS)
Only some compounds are listed: those with a hit (about 6.5% of all), similar ones and a draw of the others.
VACV mCherry inh: qHTS for Stage-Specific Inhibitors of Vaccinia Orthopoxvirus: mCherry Reporter Primary qHTS; AID 720579, 2013; Vaccinia virus mCherry reporter infection, fluorescence; Potency, µM (top dose mostly 36.5 µM), without a hit: at the highest dose activity change, negative = inhibition, usual class: inhibitors; 0.63% of 310,000 active; calls by dose curve; tested in A549 cells; note: potency is the fitted concentration of half-maximal effect; nearly all actives have a fitted effect of over 35% in size
Vaccinia Venus: qHTS for Stage-Specific Inhibitors of Vaccinia Orthopoxvirus: Venus Reporter Primary qHTS; Potency, µM (doses to about 36.5 µM), inactives show at the top dose activity change, negative = inhibition, usual class: inhibitors; 0.46% of 330,000 active; Vaccinia virus Venus reporter expression, fluorescence; calls by dose curve; tested in A549 cells; note: potency is the fitted concentration of half-maximal effect; nearly all actives have a fitted effect of over 30% in size
FMDV antiviral: High Throughput Screening for Foot and Mouth Disease Virus Antivirals | FMDV antiviral cell-based qHTS | 1.2% of 410,000 active | AID 1159524, 2015 | Potency, µM (titrated, usually from 57.9 µM), for inactives: top-dose activity change, negative = inhibition, most hits filed as inhibitors; calls by dose curve; tested in HEK293T cells; note: read-out not given here; potency is the fitted concentration of half-maximal effect; nearly all actives have a fitted effect of over 45% in size
Lassa entry inh: qHTS for Inhibitors of binding or entry into cells for Lassa Virus; Lassa virus pseudotype entry inhibition, cell reporter; Potency, µM (doses to about 37.9 µM), without a hit: top-dose activity change, negative = inhibition, usual class: inhibitors; 1.2% of 300,000 active; calls by dose curve; tested in HEK293 cells; note: potency is the fitted concentration of half-maximal effect; nearly all actives have a fitted effect of over 50% in size
HCMV antiviral: qHTS Assay for inhibitors of the human cytomegalovirus (HCMV) | activity change, negative = inhibition, % at 57.5 µM | HFF cells, HCMV-luciferase reporter, 72 h; active compounds read low | 4.5% of 410,000 active; in the data active = activity change below about -60%; inconclusive = no clear call, values can overlap the other calls; inactive = above about -39%
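Screen run at 2 compound doses on HFFs infected with reporter HCMV, MOI 1 PFU/cell. Luciferase activity from cell lysates at 72 h post infection gave inhibition relative to buffer-only and Salinomycin wells.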
MARV entry inh: qHTS for inhibitors of binding or entry into cells for Marburg Virus; Marburg virus pseudotyped entry inhibition, cell reporter; Potency, µM (doses to about 37.8 µM), without a hit: at the highest dose activity change, negative = inhibition, actives largely listed as inhibitors; 1.8% of 300,000 active; AID 540276, 2011; calls by dose curve; tested in HEK293 cells; note: potency is the fitted concentration of half-maximal effect
Starred values were filed as active, the others as inactive; i = inactive; u = inconclusive; x = no result given; [ ] = another dose, or the depositor's remark. % is set by controls: 0 for no effect and ±100 for the full control effect.

SMILES | VACV mCherry inh | Vaccinia Venus | FMDV antiviral | Lassa entry inh | HCMV antiviral | MARV entry inh
CC[C@H](C)[C@@H](CN[C@H](C)CNC)NCCC(c1ccccc1)c1ccccc1 | u | u | -25% | x | -97* | x
CCc1ccc(/C=C(/C#N)C(N)=S)cc1 | -13% | -1% | -8% | 12% | 17 | u
CCc1nc(C)cn1S(=O)(=O)c1cc(C)c(OC)cc1C | -24% | -8% | -9% | x | 13 | x
O=C(O)c1cccc(Nc2nc(-c3ccc([N+](=O)[O-])cc3)nc3ccccc23)c1 | x | x | -8% | x | -71* | x
O=C(Nc1ccc2c(c1)CCCN2C(=O)c1ccccc1)c1ccccc1Br | x | x | u | x | -70* | x
CCOC(=O)CC(NC(=O)CCc1c(C)nc2cc(-c3ccccc3)nn2c1C)c1ccc(C)cc1 (stereo unspecified) | i | -23% | -13% | -27%[46.1 µM] | u | u
Cn1c(=O)c2c(nc(SCc3nc(N)nc(N4CCCCC4)n3)n2C)n(C)c1=O | 2% | -7% | -14% | u | -69* | 2%
CNCc1nc(-c2ccc[nH]2)c2cc(Cl)ccc2n1 | 27% | 9% | x | x | x | x
COc1ccc(C(=O)NCCSc2c(C)[nH]c3ccccc23)cc1 | -12% | -12% | -29% | 16%[46.1 µM] | -96* | u
CC(C)C(=O)NC(c1ccc([N+](=O)[O-])cc1)c1c(O)ccc2ccccc12 (stereo unspecified) | x | x | u | -3% | -29 | 6%
COc1cc(/C=N/Nc2nn3cnnc3c3ccccc23)ccc1O | u | -9% | -5% | u | 82 | -29%
CCOC(=O)CN1C(=O)NC(c2cccc(C(F)(F)F)c2)C(C(=O)OC)=C1C (stereo unspecified) | x | x | x | x | x | -11%[14.2 µM]
NC(=O)[C@H]1CC2(CC(c3cccc(NC(=O)CC(c4ccccc4)c4ccccc4)c3)=NO2)CN1C(=O)CC(c1ccccc1)c1ccccc1 (stereo partly specified) | -5% | -26% | -14% | x | -33 | x
O=C(NC(=C(Cl)Cl)S(=O)(=O)c1ccc(Cl)cc1)c1ccccc1 | x | x | 28µM* | x | u | x
COc1cccc(CNc2nc(NCc3ccccc3)nc3ccsc23)c1 | 0% | -24% | u | x | -102* | x
Cc1cccc(-n2c(=O)c3c(c4cc(C)ccc4n3C)n(CC(=O)NCC3CCCO3)c2=O)c1 (stereo unspecified) | -5% | -12% | 0% | -1%[46.1 µM] | -106* | x
COc1cccc(-c2nc3cc(SC)ccc3cc2CN(C(=O)c2csc(C)n2)C2CC2)c1 | -7% | 12% | 28µM* | x | x | x
COc1ccc2c(c1)C=C/C2=C\c1ccc(N(C)C)cc1 | -13% | -11% | x | x | x | x
Cc1ccc(S(=O)(=O)N/N=C/c2cccn2-c2ccc(Cl)cc2)cc1 | x | -16% | 65% | u | -22 | 3%
COc1ccc(C2(C(=O)NCC3Cc4cccc(-c5cccnc5)c4O3)CCCC2)cc1 (stereo unspecified) | -19% | -12% | -14% | x | x | x
Cc1ccc(S(=O)(=O)c2ccc([N+](=O)[O-])o2)cc1 | u | u | 18µM* | u | -28 | 7.9µM*
CCOc1ccc(OCCCC(=O)Nc2cc(S(=O)(=O)N3CCOCC3)ccc2N2CCOCC2)cc1 | x | x | -12% | x | -90* | x
COc1cccc(NC(=O)Cn2c(=O)n(-c3ccccc3)c(=O)c3oc4ccccc4c32)c1 | 0% | -18% | -7% | u | -68* | u
CC(C)Oc1ccc(CNC(=O)c2ccc3c(c2)N(Cc2ccc(F)cc2)CCS3)cc1 | -2% | -13% | -16% | x | 9 | u
CCNc1ccc(S(=O)(=O)N(C)C)cc1NCC(=O)Nc1ccc(F)c(Cl)c1 | -16% | -21% | 7% | u | -75* | u
